{
  "source": "PubChem BioAssay (NCATS)",
  "note": "Records with an inconclusive call do not appear. Unmarked numbers belong to inactive results. Active and inactive are the calls of the source. The call rests on the fitted dose curve; in most records, active means well fitted curve in the direction sought with a large enough effect; inconclusive means small, poorly fitted or top-dose-only effect, or another doubt; inactive means no such curve, though single readings can be large; an effect the other way counts as inactive or inconclusive. Potency means the concentration at half of the fitted maximal effect.",
  "data": [
    {"assay": "qHTS of pediatric cancer cell lines to identify multiple opportunities for drug repurposing: Confirmatory screen for OHS-50 cells (AID 1347128);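 further: compound exposure lasted 48 h at 37 degrees C; nearly all actives have a fitted effect of over 55% in size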; on activity change, negative = cytotoxic: on the % scale 0 is the no-effect control and ±100 the full control effect", "conditions": "OHS-50 osteosarcoma cells viability; series mostly up to 45.9 µM; activity change, negative = cytotoxic: at the top concentration", "outline": "(§1)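 Viability after 48 h compound treatment at 37C, 500-1,000 cells/well, read as ATP luminescence with CellTiter-Glo. Primary screens used 11-point (MIPE, 0.78 nM-46 µM) or 8-point (NPC, 0.59 nM-46 µM) final concentrations; follow-up screens used 11-point dilutions.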", "units": {"activity change, negative = cytotoxic": "%"}, "values": [
      {"smiles": "CN(C(Cc1ccc(OS(=O)(=O)c2cccc3cnccc23)cc1)C(=O)N1CCN(c2ccccc2)CC1)S(=O)(=O)c1cccc2cnccc12", "note": "(configuration not stated)", "Potency": "5.22 µM (active)"},
      {"smiles": "Cc1ccc2c(c1)C(=O)[C@]1(O)CCN(c3ccccc3)C1=N2", "activity change, negative = cytotoxic": -15.1},
      {"smiles": "COC1CCC(C(=O)c2ccc3nc4c(cc3c2)CCCO4)CC1", "note": "(configuration not stated)", "activity change, negative = cytotoxic": 0.297},
      {"smiles": "O=C1NC(=O)C(c2cnc3ccccn23)=C1c1cn2c3c(cccc13)CN(C(=O)N1CCOCC1)CC2", "Potency": "10.4 µM (active)"},
      {"smiles": "Cc1ccccc1-n1c(Cn2nc(-c3cccc(O)c3)c3c(N)ncnc32)nc2cccc(C)c2c1=O", "activity change, negative = cytotoxic": -11.8},
      {"smiles": "CCC(=O)N1CCN(c2ccc(-n3c(=O)ccc4cnc5ccc(-c6cnc7ccccc7c6)cc5c43)cc2C(F)(F)F)CC1", "activity change, negative = cytotoxic": -0.976},
      {"smiles": "CCC[C@H](Nc1nc(-c2ccc(NC(=O)NCC)c(OC)c2)ncc1C)c1cccnc1", "Potency": "0.329 µM (active)"},
      {"smiles": "COC(=O)Nc1ccc(-c2nc(N3CCOCC3)c3cnn(C4CCN(C(=O)OC)CC4)c3n2)cc1", "Potency": "16.5 µM (active)"},
      {"smiles": "Cc1csc(-c2nnc(Nc3ccc(Oc4ncccc4-c4ccnc(N)n4)cc3)c3ccccc23)c1", "activity change, negative = cytotoxic": -24.1},
      {"smiles": "CN[C@@H]1CN(c2ccc3c(=O)c(C(=O)O)cn(-c4nccs4)c3n2)C[C@@H]1OC", "Potency": "6.44 µM (active)"}
    ]},
    {"assay": "qHTS of pediatric cancer cell lines to identify multiple opportunities for drug repurposing: Confirmatory screen for SK-N-SH cells (AID 1347129);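 further: cells exposed to compound for 48 h before viability read; nearly all actives have a fitted effect of over 60% in size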;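 on activity change, negative = cytotoxic: plate controls were DMSO for no effect and bortezomib control for full effect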", "conditions": "SK-N-SH neuroblastoma cell viability; series mostly up to 46.1 µM; activity change, negative = cytotoxic: at the top concentration", "outline": "as §1", "units": {"activity change, negative = cytotoxic": "%"}, "values": [
      {"smiles": "CC1(C)CC(=O)c2c(C(F)(F)F)nn(-c3ccc(C(N)=O)c(NC4CCC(O)CC4)c3)c2C1", "note": "(configuration not stated)", "Potency": "0.264 µM (active)"},
      {"smiles": "Nc1[nH]nc2nnc(-c3c(-c4ccccc4)nn4ccccc34)cc12", "activity change, negative = cytotoxic": -6.81},
      {"smiles": "CC(=O)N1CCN(c2ccc(OCc3nn(C)c(C)c3-c3cccc4c(CCCOc5cc(C)c(Cl)c(C)c5)c(C(=O)O)n(Cc5cccnc5)c34)cc2)CC1", "activity change, negative = cytotoxic": -15.1},
      {"smiles": "CN(C(Cc1ccc(OS(=O)(=O)c2cccc3cnccc23)cc1)C(=O)N1CCN(c2ccccc2)CC1)S(=O)(=O)c1cccc2cnccc12", "note": "(configuration not stated)", "activity change, negative = cytotoxic": -26.6},
      {"smiles": "COc1cc2nccc(Oc3ccc(NC(=O)Nc4cc(C)on4)c(Cl)c3)c2cc1OC", "Potency": "9.35 µM (active)"},
      {"smiles": "Cc1ccc2c(c1)C(=O)[C@]1(O)CCN(c3ccccc3)C1=N2", "activity change, negative = cytotoxic": 5.67},
      {"smiles": "COC1CCC(C(=O)c2ccc3nc4c(cc3c2)CCCO4)CC1", "note": "(configuration not stated)", "activity change, negative = cytotoxic": -5.03},
      {"smiles": "Cc1ccccc1-n1c(Cn2nc(-c3cccc(O)c3)c3c(N)ncnc32)nc2cccc(C)c2c1=O", "activity change, negative = cytotoxic": -16.2},
      {"smiles": "CCC(=O)N1CCN(c2ccc(-n3c(=O)ccc4cnc5ccc(-c6cnc7ccccc7c6)cc5c43)cc2C(F)(F)F)CC1", "activity change, negative = cytotoxic": 1.43},
      {"smiles": "COc1cc2c(cc1OC)[C@@H]1Cc3ccc(OC)c(OC)c3CN1CC2", "activity change, negative = cytotoxic": -6.99},
      {"smiles": "Nc1ncnc2c1ncn2[C@@H]1O[C@H](CO)[C@@H](O)[C@@H]1O", "activity change, negative = cytotoxic": -2.81},
      {"smiles": "CCOC(=O)[C@H](CCc1ccccc1)N[C@@H](C)C(=O)N1CCCC1C(=O)O", "note": "(some centres not stated)", "activity change, negative = cytotoxic": -11.8},
      {"smiles": "CCC[C@H](Nc1nc(-c2ccc(NC(=O)NCC)c(OC)c2)ncc1C)c1cccnc1", "activity change, negative = cytotoxic": -2.89},
      {"smiles": "CC[C@H](NC(=O)[C@H](C)NC)C(=O)N1C[C@@H](O)C[C@H]1Cc1c(-c2[nH]c3cc(F)ccc3c2C[C@H]2C[C@H](O)CN2C(=O)[C@H](CC)NC(=O)[C@H](C)NC)[nH]c2cc(F)ccc12", "activity change, negative = cytotoxic": -6.6},
      {"smiles": "COC(=O)Nc1ccc(-c2nc(N3CCOCC3)c3cnn(C4CCN(C(=O)OC)CC4)c3n2)cc1", "Potency": "4.18 µM (active)"},
      {"smiles": "Cc1csc(-c2nnc(Nc3ccc(Oc4ncccc4-c4ccnc(N)n4)cc3)c3ccccc23)c1", "Potency": "6.62 µM (active)"},
      {"smiles": "CN[C@@H]1CN(c2ccc3c(=O)c(C(=O)O)cn(-c4nccs4)c3n2)C[C@@H]1OC", "Potency": "7.24 µM (active)"}
    ]}
  ]
}
